# Data from PubChem BioAssay (EPA / NIEHS).
# Results filed as inconclusive are left out. Activity calls are given as the source filed them. The calls were made as follows: active = hit-call score of the fitted dose curve at least 0.9, where 1 is the maximum; inconclusive = response in the unintended direction; inactive = score below 0.9.
# Assays:
# [1] = target: Cytochrome P450 3A4 (Homo sapiens) (UniProt P08684); assay: NVS_ADME_hCYP3A4: NovaScreen (NVS) CYP450-related Enzyme Activity (ADME) Assay for human CYP3A4 (AID 2283110)
# Cytochrome P450 3A4 (Homo sapiens), sequence (P08684 whole entry, looked up): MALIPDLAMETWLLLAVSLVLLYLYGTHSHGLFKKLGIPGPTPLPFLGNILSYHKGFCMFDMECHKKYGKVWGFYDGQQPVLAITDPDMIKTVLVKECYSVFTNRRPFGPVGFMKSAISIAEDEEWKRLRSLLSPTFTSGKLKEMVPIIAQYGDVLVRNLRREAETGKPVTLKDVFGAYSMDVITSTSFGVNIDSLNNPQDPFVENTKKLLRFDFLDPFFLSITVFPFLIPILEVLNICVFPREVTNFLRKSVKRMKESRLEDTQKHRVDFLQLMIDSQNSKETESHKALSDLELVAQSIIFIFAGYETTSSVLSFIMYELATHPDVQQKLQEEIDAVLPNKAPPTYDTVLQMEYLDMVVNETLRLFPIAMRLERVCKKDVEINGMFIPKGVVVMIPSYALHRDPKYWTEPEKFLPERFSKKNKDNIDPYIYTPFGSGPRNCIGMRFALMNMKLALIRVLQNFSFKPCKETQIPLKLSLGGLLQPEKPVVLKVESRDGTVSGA
# Method in brief: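 Cell-free recombinant enzyme expressed in insect cells; fluorescent substrate turnover read after 0.33 h, acetonitrile as negative control. Primary screen in duplicate at 10 uM, actives then tested in concentration series.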
# [2] = target: Cytochrome P450 2C19 (Homo sapiens) (UniProt P33261); assay: NVS_ADME_hCYP2C19: NovaScreen (NVS) CYP450-related Enzyme Activity (ADME) Assay for human CYP2C19 (AID 2283113);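 as to AC50: potency for inhibition seen as loss of fluorescent signal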
# Method in brief: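 Recombinant insect-cell-expressed enzyme, fluorescent substrate, 1 h after chemical addition, fluorescence intensity. Baseline = acetonitrile vehicle; activity scored as signal loss. Primary HTS single concentration 10 uM, duplicate; actives retested in concentration series.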
# [3] = target: human Caspase 5 (CASP5), CASP5 (gene 838) (UniProt P51878); assay: NVS_ENZ_hCASP5: NovaScreen (NVS) Enzymatic Assay for human Caspase 5 (CASP5) (AID 2283137)
# human Caspase 5 (CASP5), CASP5 (gene 838), sequence (P51878 whole entry, looked up): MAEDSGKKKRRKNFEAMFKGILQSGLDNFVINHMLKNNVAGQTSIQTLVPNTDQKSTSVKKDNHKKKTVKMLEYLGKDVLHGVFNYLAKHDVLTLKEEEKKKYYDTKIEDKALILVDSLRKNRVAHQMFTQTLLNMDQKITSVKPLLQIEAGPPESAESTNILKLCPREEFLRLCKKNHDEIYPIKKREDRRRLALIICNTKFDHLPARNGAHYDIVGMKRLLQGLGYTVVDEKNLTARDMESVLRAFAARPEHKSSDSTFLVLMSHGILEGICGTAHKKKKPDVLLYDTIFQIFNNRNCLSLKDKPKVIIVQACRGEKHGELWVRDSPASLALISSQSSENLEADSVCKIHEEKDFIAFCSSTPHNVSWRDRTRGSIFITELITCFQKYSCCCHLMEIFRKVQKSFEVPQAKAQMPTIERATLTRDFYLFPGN
# Method in brief: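 Cell-free protease assay with bacterially expressed CASP5 and a fluorescent substrate, measured at 2 h. Values fitted relative to DMSO as baseline, from concentration-response series topping at 50 uM.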
# [4] = target: Caspase-3 (Homo sapiens) (UniProt P42574); assay: NVS_ENZ_hCASP3: NovaScreen (NVS) Enzymatic Assay for human Caspase 3 (CASP3) (AID 2283139)
# Caspase-3 (Homo sapiens), sequence (P42574 whole entry, looked up): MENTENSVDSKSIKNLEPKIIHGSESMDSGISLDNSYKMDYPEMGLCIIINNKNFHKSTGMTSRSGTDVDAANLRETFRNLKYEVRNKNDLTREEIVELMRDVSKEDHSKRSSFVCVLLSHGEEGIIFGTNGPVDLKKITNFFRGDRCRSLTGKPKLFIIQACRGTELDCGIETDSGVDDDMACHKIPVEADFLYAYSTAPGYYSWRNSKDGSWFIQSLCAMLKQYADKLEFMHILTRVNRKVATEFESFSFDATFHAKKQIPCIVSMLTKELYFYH
# Method in brief: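 Recombinant human caspase-3 from E. coli with a fluorogenic substrate, read by fluorescence 1 h after dosing. Primary screen in duplicate at 25 uM. Actives (for example ≥30% inhibition) rerun as concentration-response up to 50 uM.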
# [5] = target: human CYP2B6, CYP2B6 (gene 1555) (UniProt P20813); assay: NVS_ADME_hCYP2B6: NovaScreen (NVS) CYP450-related Enzyme Activity (ADME) Assay for human CYP2B6 (AID 2283101)
# human CYP2B6, CYP2B6 (gene 1555), sequence (P20813 whole entry, looked up): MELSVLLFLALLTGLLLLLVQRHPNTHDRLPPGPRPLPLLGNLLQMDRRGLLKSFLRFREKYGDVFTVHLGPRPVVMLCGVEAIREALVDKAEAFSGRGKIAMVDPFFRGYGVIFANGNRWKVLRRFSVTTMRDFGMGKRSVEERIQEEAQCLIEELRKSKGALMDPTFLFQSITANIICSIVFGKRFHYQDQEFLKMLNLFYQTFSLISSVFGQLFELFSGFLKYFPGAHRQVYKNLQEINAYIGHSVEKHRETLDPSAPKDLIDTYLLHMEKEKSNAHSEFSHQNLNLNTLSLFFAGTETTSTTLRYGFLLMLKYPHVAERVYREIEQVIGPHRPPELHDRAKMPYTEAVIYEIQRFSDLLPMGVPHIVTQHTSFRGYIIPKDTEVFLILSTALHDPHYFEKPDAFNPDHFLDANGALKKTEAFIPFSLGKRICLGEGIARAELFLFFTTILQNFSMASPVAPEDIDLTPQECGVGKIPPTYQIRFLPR
# Description: NVS_ADME_hCYP2B6 is a biochemical, single-readout assay that uses extracted gene-proteins in a cell-free assay. Measurements were taken 1 hour after chemical dosing in a 96-well plate.NVS_ADME_hCYP2B6 is one of one assay component(s) measured or calculated from the NVS_ADME_hCYP2B6 assay. It is designed to make measurements of enzyme activity, a form of enzyme reporter, as detected with fluorescence intensity signals by Fluorescence technology.Data from the assay component NVS_ADME_hCYP2B6 was analyzed into 1 assay endpoint. This assay endpoint, NVS_ADME_hCYP2B6, was analyzed in the positive analysis fitting direction relative to Acetonitrile as the negative control and baseline of activity. Using a type of enzyme reporter, loss-of-signal activity can be used to understand changes in the enzymatic activity as they relate to the gene CYP2B6. Furthermore, this assay endpoint can be referred to as a primary readout, because this assay has produced multiple assay endpoints where this one serves a enzymatic activity function. To generalize the intended target to other relatable targets, this assay endpoint is annotated to the cyp intended target family, where the subfamily is xenobiotic metabolism.
# Binding assays used specific radioligands (tritiated, iodinated) with non-radioactive competitive displacement ligands in agonist or antagonist protocols (as indicated) and various reference compounds and inhibitors to titrate specific binding to receptors and transporters. Most enzyme assays (CYPs, kinases, phosphatases, proteases, HDACs) used recombinant protein and specific substrates (fluorescence mostly, some colorimetric and radioactive) and inhibitors, followed by a biochemical separation of substrate and product. All assays for the biochemical HTS were initially run in duplicate at a single concentration (10 uM for CYP450 assays and 25 uM for all others). […] Each assay was run with positive and negative controls, and concurrent controls on every plate. The follow-up (secondary) screen tested active chemical-pairs in concentration series, as well as a few additional assays not tested in the primary screen, some selected negative inactives, and several cases re-run in the concentration series for confirmatory purposes.
# [6] = target: human CYP1A2, CYP1A2 (gene 1544) (UniProt P05177); assay: NVS_ADME_hCYP1A2: NovaScreen (NVS) CYP450-related Enzyme Activity (ADME) Assay for human CYP1A2 (AID 2283102);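 as to AC50: potency for inhibition since loss of fluorescence marks reduced CYP1A2 activity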
# human CYP1A2, CYP1A2 (gene 1544), sequence (P05177 whole entry, looked up): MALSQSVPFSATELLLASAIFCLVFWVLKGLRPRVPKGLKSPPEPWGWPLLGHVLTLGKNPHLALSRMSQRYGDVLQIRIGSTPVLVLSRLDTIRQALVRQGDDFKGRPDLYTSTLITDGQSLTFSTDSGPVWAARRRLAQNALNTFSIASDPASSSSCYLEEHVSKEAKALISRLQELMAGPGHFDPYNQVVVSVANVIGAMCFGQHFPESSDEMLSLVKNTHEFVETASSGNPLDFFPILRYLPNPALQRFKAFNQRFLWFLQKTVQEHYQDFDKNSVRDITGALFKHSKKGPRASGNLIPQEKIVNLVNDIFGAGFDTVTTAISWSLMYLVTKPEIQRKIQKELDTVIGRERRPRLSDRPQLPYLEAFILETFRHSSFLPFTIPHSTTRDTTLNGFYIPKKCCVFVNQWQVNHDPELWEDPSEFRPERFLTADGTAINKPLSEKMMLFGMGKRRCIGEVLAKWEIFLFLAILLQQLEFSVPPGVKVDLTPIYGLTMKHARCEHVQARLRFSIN
# Method in brief: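 Fluorescence-intensity enzyme activity read-out, taken 0.5 h post-dosing, using insect-cell-derived recombinant CYP1A2 and specific fluorescent substrate. Acetonitrile served as negative control/baseline. Single-concentration duplicate screen at 10 uM, then concentration-response follow-up.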
# [7] = target: human CYP2C9, CYP2C9 (gene 1559) (UniProt P11712); assay: NVS_ADME_hCYP2C9: NovaScreen (NVS) CYP450-related Enzyme Activity (ADME) Assay for human CYP2C9 (AID 2283108)
# human CYP2C9, CYP2C9 (gene 1559), sequence (P11712 whole entry, looked up): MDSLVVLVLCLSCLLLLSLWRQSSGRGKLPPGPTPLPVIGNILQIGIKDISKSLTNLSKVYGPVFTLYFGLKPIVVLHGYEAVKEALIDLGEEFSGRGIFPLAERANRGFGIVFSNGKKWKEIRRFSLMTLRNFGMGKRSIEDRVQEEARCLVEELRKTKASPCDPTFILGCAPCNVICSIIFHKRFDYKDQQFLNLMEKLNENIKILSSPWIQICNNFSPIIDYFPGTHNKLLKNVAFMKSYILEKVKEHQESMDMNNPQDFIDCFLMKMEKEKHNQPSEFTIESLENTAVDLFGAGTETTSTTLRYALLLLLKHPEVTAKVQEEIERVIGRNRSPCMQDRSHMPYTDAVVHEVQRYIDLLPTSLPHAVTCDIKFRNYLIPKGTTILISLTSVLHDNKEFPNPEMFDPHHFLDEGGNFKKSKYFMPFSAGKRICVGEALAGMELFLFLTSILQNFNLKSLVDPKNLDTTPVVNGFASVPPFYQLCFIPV
# Method in brief: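 Recombinant human CYP2C9 expressed in SF9 cells, fluorogenic substrate, fluorescence read 0.75 h after dosing. Chemicals first run in duplicate at 10 uM, with actives followed in concentration series; loss of signal versus acetonitrile baseline.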
# [8] = target: human CYP2D6, CYP2D6 (gene 1565) (UniProt P10635); assay: NVS_ADME_hCYP2D6: NovaScreen (NVS) CYP450-related Enzyme Activity (ADME) Assay for human CYP2D6 (AID 2283107)
# human CYP2D6, CYP2D6 (gene 1565), sequence (P10635 whole entry, looked up): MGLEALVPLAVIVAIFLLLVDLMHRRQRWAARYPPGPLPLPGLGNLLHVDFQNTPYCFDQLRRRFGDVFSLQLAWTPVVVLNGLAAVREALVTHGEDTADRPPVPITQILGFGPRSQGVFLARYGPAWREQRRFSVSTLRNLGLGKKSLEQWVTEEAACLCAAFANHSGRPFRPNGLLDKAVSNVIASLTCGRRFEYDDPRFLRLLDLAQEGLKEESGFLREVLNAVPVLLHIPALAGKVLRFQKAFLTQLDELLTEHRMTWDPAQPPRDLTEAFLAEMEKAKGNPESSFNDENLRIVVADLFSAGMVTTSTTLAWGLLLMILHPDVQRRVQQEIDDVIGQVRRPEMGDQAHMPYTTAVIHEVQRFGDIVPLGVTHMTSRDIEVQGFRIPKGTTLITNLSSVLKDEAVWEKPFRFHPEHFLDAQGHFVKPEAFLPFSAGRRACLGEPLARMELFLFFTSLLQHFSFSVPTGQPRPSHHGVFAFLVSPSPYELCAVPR
# Method in brief: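 Fluorescence intensity read 1 h post-dosing; insect-cell-expressed recombinant protein with fluorogenic substrate, no cells. Activity is scored as signal loss relative to acetonitrile baseline, first at a single 10 uM concentration in duplicate, then as concentration series for confirmed actives.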
# [9] = target: human Acid Phosphatase 1 (ACP1), ACP1 (gene 52) (UniProt P24666); assay: NVS_ENZ_hACP1: NovaScreen (NVS) Enzymatic Assay for human Acid Phosphatase 1 (ACP1) (AID 2283136)
# human Acid Phosphatase 1 (ACP1), ACP1 (gene 52), sequence (P24666 whole entry, looked up): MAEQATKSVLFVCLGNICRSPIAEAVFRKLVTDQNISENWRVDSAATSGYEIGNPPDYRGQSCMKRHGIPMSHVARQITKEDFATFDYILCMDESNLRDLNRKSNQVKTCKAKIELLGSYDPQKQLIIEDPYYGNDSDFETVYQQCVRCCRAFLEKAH
# Method in brief: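 Recombinant enzyme expressed in Sf9 cells, tested cell-free; activity read by fluorescence with electrophoretic mobility shift separation of substrate and product, 1.5 h after dosing. Primary screen in duplicate at 25 uM, actives then run in concentration series; loss of signal versus DMSO.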
# [10] = target: human AKT serine/threonine Kinase 1 (AKT1), AKT1 (gene 207) (UniProt P31749); assay: NVS_ENZ_hAKT1: NovaScreen (NVS) Enzymatic Assay for human AKT serine/threonine Kinase 1 (AKT1) (AID 2283138)
# human AKT serine/threonine Kinase 1 (AKT1), AKT1 (gene 207), sequence (P31749 whole entry, looked up): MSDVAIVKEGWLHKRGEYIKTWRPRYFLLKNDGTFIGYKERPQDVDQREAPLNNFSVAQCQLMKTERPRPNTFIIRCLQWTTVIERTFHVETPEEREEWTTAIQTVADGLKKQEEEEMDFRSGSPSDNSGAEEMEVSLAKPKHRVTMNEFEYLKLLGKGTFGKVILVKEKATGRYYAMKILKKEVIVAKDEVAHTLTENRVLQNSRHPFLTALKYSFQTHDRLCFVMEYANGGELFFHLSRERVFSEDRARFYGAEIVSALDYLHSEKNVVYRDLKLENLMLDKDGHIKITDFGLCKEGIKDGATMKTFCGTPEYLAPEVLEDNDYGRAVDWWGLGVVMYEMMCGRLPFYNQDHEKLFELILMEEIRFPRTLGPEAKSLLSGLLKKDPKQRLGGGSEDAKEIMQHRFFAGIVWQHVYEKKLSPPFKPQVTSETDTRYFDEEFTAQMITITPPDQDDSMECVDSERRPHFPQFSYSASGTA
# Description: NVS_ENZ_hAKT1 is a biochemical, single-readout assay that uses extracted gene-proteins in a cell-free assay. Measurements were taken 1 hour after chemical dosing in a 384-well plate.NVS_ENZ_hAKT1 is one of one assay component(s) measured or calculated from the NVS_ENZ_hAKT1 assay. It is designed to make measurements of enzyme activity, a form of enzyme reporter, as detected with fluorescence intensity signals by Fluorescence and electrophoretic mobility shift technology.Data from the assay component NVS_ENZ_hAKT1 was analyzed into 1 assay endpoint. This assay endpoint, NVS_ENZ_hAKT1, was analyzed in the positive analysis fitting direction relative to DMSO as the negative control and baseline of activity. Using a type of enzyme reporter, loss-of-signal activity can be used to understand changes in the enzymatic activity as they relate to the gene AKT1. Furthermore, this assay endpoint can be referred to as a primary readout, because this assay has produced multiple assay endpoints where this one serves a enzymatic activity function. To generalize the intended target to other relatable targets, this assay endpoint is annotated to the kinase intended target family, where the subfamily is serine/threonine kinase.
# Binding assays used specific radioligands (tritiated, iodinated) with non-radioactive competitive displacement ligands in agonist or antagonist protocols (as indicated) and various reference compounds and inhibitors to titrate specific binding to receptors and transporters. Most enzyme assays (CYPs, kinases, phosphatases, proteases, HDACs) used recombinant protein and specific substrates (fluorescence mostly, some colorimetric and radioactive) and inhibitors, followed by a biochemical separation of substrate and product. All assays for the biochemical HTS were initially run in duplicate at a single concentration (10 uM for CYP450 assays and 25 uM for all others). Assay-chemical combinations meeting a pre-defined threshold (e.g., 30% inhibition and other criteria defined below) were then run in singleton concentration-response format with maximum concentration of 20 uM for CYPs and 50 uM for all others. Each assay was run with positive and negative controls, and concurrent controls on every plate. The follow-up (secondary) screen tested active chemical-pairs in concentration series, as well as a few additional assays not tested in the primary screen, some selected negative inactives, and several cases re-run in the concentration series for confirmatory purposes.
smiles,measurement,setting,value
O=C(O)Cc1cc(I)c(Oc2cc(I)c(O)c(I)c2)c(I)c1,outcome,[1],inactive
same,outcome,[2],inactive
Cc1oc(-c2ccccc2)nc1CCOc1ccc(C[C@H](Nc2ccccc2C(=O)c2ccccc2)C(=O)O)cc1,outcome,[1],inactive
same,outcome,[2],inactive
same,AC50,[3],8.25 µM (active)
CCCCCCCCCCCCCCCS(=O)(=O)Oc1ccccc1,AC50,[2],5 µM (active)
CC(O)CO (stereo not given),outcome,[4],inactive
OCCC(F)(F)C(F)(F)C(F)(F)C(F)(F)C(F)(F)C(F)(F)F,AC50,[2],6.15 µM (active)
COc1ccc([N+](=O)[O-])cc1N,outcome,[5],inactive
same,outcome,[2],inactive
CCN(CC)CCNc1ccc(CNC=O)c2sc3ccc(OC)cc3c(=O)c12,AC50,[6],7.1 µM (active)
NC(=O)N1C(=O)C(C(=O)c2cc(Cl)cs2)c2cc(F)c(Cl)cc21 (stereo not given),AC50,[7],15.7 µM (active)
same,outcome,[1],inactive
same,outcome,[2],inactive
same,outcome,[3],inactive
CC#C[C@]1(O)CC[C@H]2[C@@H]3CCC4=CC(=O)CCC4=C3[C@@H](c3ccc(N(C)C)cc3)C[C@@]21C,AC50,[7],4.12 µM (active)
same,AC50,[2],3.91 µM (active)
CCCCCCCCCCCCCC[N+](C)(C)C,AC50,[8],3.64 µM (active)
same,AC50,[2],2.73 µM (active)
COCC(C)OCC(C)O (stereo not given),outcome,[9],inactive
O=C(O)c1ccccc1C(c1ccc(O)cc1)c1ccc(O)cc1,AC50,[2],5.38 µM (active)
N#C[C@@H]1CC(F)(F)CN1C(=O)CNC1CC2CCC(C1)N2c1ncccn1 (stereo not given in full),outcome,[10],inactive
O=[N+]([O-])c1ccc(O)cc1,outcome,[5],inactive
same,outcome,[8],inactive
same,outcome,[2],inactive
CC1=C(/C=C/C(C)=C/C=C/C(C)=C/C(=O)O)C(C)(C)CCC1,outcome,[5],inactive
same,outcome,[6],inactive
same,outcome,[8],inactive
same,outcome,[2],inactive
CCCCCCCCOC(=O)CCCCCCCCC(=O)OCCCCCCCC,outcome,[10],inactive
CCCCCCCCCCCCc1ccccc1S(=O)(=O)O,AC50,[7],5.06 µM (active)
same,AC50,[10],29.1 µM (active)
CC[C@H](C)[C@@H](C(=O)O)n1sc2ccccc2c1=O,AC50,[2],13.4 µM (active)
Cc1cc(C)c(O)c(C)c1,outcome,[2],inactive
CCCOC(=O)c1ccc(O)cc1,outcome,[5],inactive
NC(=O)N(O)[C@@H]1C=C[C@H](Oc2cccc(Oc3ccc(F)cc3)c2)C1,AC50,[8],1.16 µM (active)
same,AC50,[1],4.62 µM (active)
same,AC50,[2],0.644 µM (active)
CCCCC(CC)COC(=O)CCCCC(=O)OCc1ccccc1 (stereo not given),AC50,[2],13.2 µM (active)
Cc1cc(CCN2CCN(c3nsc4ccccc34)CC2)cc2c1NC(=O)CC2(C)C,outcome,[8],inactive
same,AC50,[7],10 µM (active)
same,AC50,[2],4.35 µM (active)
Oc1cc2ccccc2c2ccccc12,AC50,[5],1.31 µM (active)
same,AC50,[6],0.0278 µM (active)
same,AC50,[8],0.136 µM (active)
same,AC50,[7],0.235 µM (active)
same,AC50,[1],6.68 µM (active)
same,AC50,[2],0.872 µM (active)
same,AC50,[3],6.88 µM (active)
same,AC50,[4],12.6 µM (active)
CCCOc1sc(C(=O)N2CCC(c3cc(CN)ccc3F)CC2)c(C)c1Br,AC50,[5],8.64 µM (active)
same,AC50,[6],5.25 µM (active)
same,AC50,[7],1.92 µM (active)
same,AC50,[1],14.4 µM (active)
same,AC50,[2],0.68 µM (active)
Nc1cccc2c(N)cccc12,AC50,[5],7.14 µM (active)
same,AC50,[6],3.06 µM (active)
same,AC50,[8],3.62 µM (active)
same,AC50,[7],6.16 µM (active)
same,AC50,[2],3.08 µM (active)
same,AC50,[10],3.13 µM (active)
CCC(=C(c1ccc(O)cc1)c1ccc(OCCN(C)C)cc1)c1ccccc1,AC50,[2],3.91 µM (active)
same,outcome,[10],inactive
CC[C@H](c1ccc(O)cc1)[C@@H](CC)c1ccc(O)cc1,AC50,[7],0.295 µM (active)
same,AC50,[2],5.22 µM (active)
C#C[C@]1(O)CC[C@H]2[C@@H]3CCC4=CC(=O)CC[C@@H]4[C@H]3CC[C@@]21C,AC50,[2],3.13 µM (active)
CC(=O)NC1(c2cccc(F)c2)CCN(CC[C@@]2(c3ccc(Cl)c(Cl)c3)CN(c3ccccc3)C(=O)CO2)CC1,AC50,[8],2.77 µM (active)
same,AC50,[7],6.63 µM (active)
same,AC50,[1],1.78 µM (active)
same,AC50,[2],1.79 µM (active)
c1ccc2cc3c(ccc4ccccc43)cc2c1,outcome,[3],inactive
O=C(OCCOCCOC(=O)c1ccccc1)c1ccccc1,AC50,[6],1.71 µM (active)
same,AC50,[7],15.3 µM (active)
same,AC50,[2],7.94 µM (active)
ClC1=C(Cl)C(Cl)(Cl)C(Cl)=C1Cl,outcome,[2],inactive
